Efflux pump inh: blocks antifungal efflux pumps in multiplex yeast assay | 0.44% of 330,000 active | S. cerevisiae Candida pump triplex, Nile Red efflux | inhibition, % at 10 µM;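 active = plate passing quality check with inhibition over a set limit, or well fluorescence over plate mean plus 4 SD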;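 note: Nile Red retained in pooled yeast measured as flow cytometry median fluorescence; higher means more Nile Red kept so more efflux inhibition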
RPL19A TOR yeast: yeast TOR pathway RPL19A-GFP modulation; S. cerevisiae RPL19A-GFP strain, flow cytometry, 3 h; active compounds read low; percent response vs DMSO, % at 10 µM; 0.3% of 330,000 active;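 active = percent response vs DMSO below 50%; inconclusive = fewer than 70 events counted for the yeast strain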;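 note: median channel GFP fluorescence of the barcoded RPL19A-GFP strain; lower means less RPL19A-GFP as with rapamycin TOR inhibition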
AGP1 TOR yeast: yeast TOR pathway AGP1-GFP modulation; 0.02% of 320,000 active; S. cerevisiae AGP1-GFP multiplex flow cytometry, 3 h; GFP as percent of DMSO wells; AID 2066; GFP response vs DMSO, % at 10 µM;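 active = GFP response relative to DMSO above a set limit, near screen average plus 3 SD, cut at about 150% in these data; inconclusive = fewer than 70 cells counted for the yeast strain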;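 note: median GFP channel fluorescence of the gated AGP1 strain per well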
MEP2-GFP yeast: alters MEP2-GFP fluorescence in TOR pathway yeast screen; S. cerevisiae MEP2-GFP strain, flow cytometry GFP, 3 h; 100% = DMSO control level; GFP response vs DMSO, % at 10 µM; 0.51% of 330,000 active; AID 2016;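 active = GFP response versus DMSO above a set limit, roughly screen mean plus 3 SD, cut at about 180% in these data; inconclusive = fewer than 70 cells counted for a yeast strain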;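 note: median GFP fluorescence of the barcode-gated MEP2-GFP cells per well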
LAP4-GFP MLPCN: modulators of TOR pathway LAP4-GFP in S. cerevisiae; S. cerevisiae LAP4-GFP multiplex, flow cytometry GFP, 3 h; median GFP as percent of DMSO wells; GFP response vs DMSO, % at 10 µM; 0.34% of 320,000 active;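 active = GFP response vs DMSO above a set limit, about the screen mean plus 3 SD, cut at about 150% in these data; inconclusive = under 70 cell events counted for the yeast strain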
CIT2 TOR yeast: yeast TOR pathway CIT2-GFP modulation | AID 2029 | 0.065% of 320,000 active | GFP response vs DMSO, % at 10 µM | S. cerevisiae CIT2-GFP strain, flow cytometry, 3 h; 100 means same as DMSO wells;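 active = GFP response relative to DMSO above a set limit, near the screen mean plus 3 SD, cut at about 150% in these data; inconclusive = Fewer than 70 cells measured for a yeast strain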;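 note: ratio of well median GFP fluorescence to mean of DMSO wells on the plate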
Yeast cmpd fluor: flagged as fluorescent in efflux inhibitor counter-screen. shares compounds with Efflux pump inh. fluorescence ratio to DMSO, % at 10 µM. S. cerevisiae AD/pABC3, compound fluorescence, flow cytometry. 4% of 1,700 active;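 active = fluorescence ratio to DMSO above its plate's cutoff, the plate mean ratio plus 5 SD, cut at about 210% in these data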;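 note: unstained yeast with no Nile Red so the signal is compound autofluorescence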
Mdr1 pump inh: blocks the Candida albicans Mdr1 efflux pump in yeast. 1% of 1,700 active. shares compounds with Efflux pump inh. AID 588518. S. cerevisiae AD/CaMDR1, Nile Red efflux, flow cytometry. inhibition, % at 10 µM; in the data active = inhibition above about 26%;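 note: higher means more Nile Red retained so more efflux inhibition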
Cdr2 pump inh: inhibitors of Candida albicans Cdr2 efflux pump. shares compounds with Efflux pump inh. Nile Red retention ratio vs DMSO, % at 10 µM. 4% of 1,700 active. S. cerevisiae AD/CaCDR2, Nile Red retention, flow cytometry; in the data active = Nile Red retention ratio vs DMSO above about 190%;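 note: higher ratio means more blocking of Cdr2 efflux of the dye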
CaCdr1 efflux inh: inhibitors of Candida albicans Cdr1 efflux pump; shares compounds with Efflux pump inh; S. cerevisiae AD/CaCDR1, Nile Red efflux, flow cytometry; inhibition, % at 10 µM; 1% of 1,700 active; AID 588522;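 active = inhibition above the screen-wide mean plus twice its standard deviation, cut at about 32% in these data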
Of the large screens only hits and unclear results are named; the others gave an inactive call (follow-up assays come after a bar, where shown); [ ] = dose if it differs, or a comment. Rows were chosen to be rich in hits. Some 1.3% of all compounds tested hit in one or more screens of this group.

COc1cccc(C(C(=O)NC(C)(C)C)N(C(=O)CCC(=O)Nc2cc(C)on2)C(C)C)c1OC (configuration not stated)	none (no result: CIT2 TOR yeast) | Yeast cmpd fluor inactive | Mdr1 pump inh inactive | Cdr2 pump inh inactive | CaCdr1 efflux inh inactive
Cc1ccc(S(=O)(=O)N(C)C[C@H]2Oc3c(NC(=O)Nc4cccc5ccccc45)cccc3C(=O)N([C@@H](C)CO)C[C@@H]2C)cc1	none | Yeast cmpd fluor inactive | Mdr1 pump inh inactive | Cdr2 pump inh inactive | CaCdr1 efflux inh inactive
COc1ccc(CC(=O)OCC(=O)NC(=O)NC23CC4CC(CC(C4)C2)C3)cc1	Efflux pump inh 0.7 | Yeast cmpd fluor inactive | Mdr1 pump inh inactive | Cdr2 pump inh inactive | CaCdr1 efflux inh inactive
O=C(CN1CCN(CCOCCO)CC1)N1c2ccccc2Sc2ccc(Cl)cc21	Efflux pump inh 1.4 | Yeast cmpd fluor inactive | Mdr1 pump inh inactive | Cdr2 pump inh inactive | CaCdr1 efflux inh inactive
Cc1ccc(Nc2c(-c3ccc(N4CCOCC4)cc3)nc3ncccn23)cc1	Efflux pump inh 0.9 | Yeast cmpd fluor inactive | Mdr1 pump inh inactive | Cdr2 pump inh inactive | CaCdr1 efflux inh inactive
O=C1/C(=C/c2ccco2)Oc2c1ccc(O)c2CN1CCCCC1	Efflux pump inh 3.1 | Yeast cmpd fluor inactive | Mdr1 pump inh inactive | Cdr2 pump inh inactive | CaCdr1 efflux inh inactive
CNC(=O)CSc1nnc(C(C)C)n1C	none
COC(=O)c1ccc(CSc2nc3ccc(Cl)cc3[nH]2)o1	none (no result: RPL19A TOR yeast)
CC(C)Oc1ccccc1C1CC(=O)Nc2cc3c(cc21)OCCO3 (configuration not stated)	none
O=C(c1ccc2c(c1)OCO2)N1CCC2(CC1)Oc1ccc(F)cc1C(=O)C21CC(c2cccnc2)=NO1 (configuration not stated)	none
CCC1(C)Cc2c(sc(NC(=S)NC(=O)c3ccccc3)c2C#N)CO1 (configuration not stated)	none
COc1ccc2c(c1)[C@H]1[C@H](CO2)[C@H](c2ccccc2)[C@]2(C)C(=O)Nc3cc(Cl)ccc3C(=O)N12	none
CCn1c(/C=C/c2ccc(O)c(O)c2)nc2ccccc2c1=O	Efflux pump inh 1.0 | Yeast cmpd fluor inactive | Mdr1 pump inh inactive | Cdr2 pump inh inactive | CaCdr1 efflux inh inactive
COc1cc(NC(=O)C2CSC3(C)CCC(=O)N23)c(OC)cc1Cl (configuration not stated)	none
O=C(c1ccc(F)cc1)C1CCN(C(=O)c2ccccc2F)CC1	none
COc1ccc(/C=N/NC(=O)NC23CC4CC(CC(C4)C2)C3)c(OC)c1	none
COc1cccc(-c2nnc(SC(C(=O)c3c[nH]c4ccccc34)c3ccccc3)n2C)c1 (configuration not stated)	Efflux pump inh 0.8 | Yeast cmpd fluor inactive | Mdr1 pump inh inactive | Cdr2 pump inh inactive | CaCdr1 efflux inh inactive
CC1CCN(Cc2c(O)ccc3c2O/C(=C\c2ccco2)C3=O)CC1	none
Brc1cc2c(cc1Br)OCCOCCOCCOCCO2	none (no result: CIT2 TOR yeast)
Cc1cc(O)c(N)c(C)c1Cl	Efflux pump inh 0.8 | Yeast cmpd fluor inactive | Mdr1 pump inh inactive | Cdr2 pump inh inactive | CaCdr1 efflux inh inactive
Cn1c(=O)c2cc(S(=O)(=O)NCCC(=O)NC3CCCCCCC3)ccc2n(C)c1=O	Efflux pump inh 8.2 | Yeast cmpd fluor inactive | Mdr1 pump inh inactive | Cdr2 pump inh inactive | CaCdr1 efflux inh inactive
CCc1cccc2c1NC(=O)C21OCCO1	none
O=C(NCCCN1CCOCC1)c1cccc(NS(=O)(=O)c2ccc(Br)cc2)c1	none
O=C(CN1CCN(C(=O)N2CCOCC2)CC1)Nc1ccc(Br)cc1	Efflux pump inh 17 | Yeast cmpd fluor inactive | Mdr1 pump inh inactive | Cdr2 pump inh inactive | CaCdr1 efflux inh inactive
CCOC(=O)c1nn(-c2ccc(OCC)cc2)c(C)c1C(C)=O	Efflux pump inh 1.8 | Yeast cmpd fluor inactive | Mdr1 pump inh inactive | Cdr2 pump inh inactive | CaCdr1 efflux inh inactive
O=[N+]([O-])c1cc(/C=N\Nc2ccccn2)ccc1Cl	Efflux pump inh 0.9 | Yeast cmpd fluor inactive | Mdr1 pump inh inactive | Cdr2 pump inh 197 | CaCdr1 efflux inh inactive
O=c1ccc2c(-c3ccccc3)c3ccc(O)cc3oc-2c1	none
CCc1ccc2nc(N3C(=O)C(O)=C(C(=O)c4ccco4)C3c3cccs3)sc2c1 (configuration not stated)	none
COC(=O)c1cc(OC)c(OC)cc1NC(=O)c1cc(-c2ccccc2)nc2ccccc12	none | Yeast cmpd fluor inactive | Mdr1 pump inh inactive | Cdr2 pump inh inactive | CaCdr1 efflux inh inactive
CC(C)C(=O)N1CCC2(CC1)Oc1ccc(F)cc1C(=O)C21CC(c2ccc(Cl)cc2)=NO1 (configuration not stated)	Efflux pump inh 36 | Yeast cmpd fluor inactive | Mdr1 pump inh inactive | Cdr2 pump inh inactive | CaCdr1 efflux inh inactive
CCC(=O)c1ccc(OCC(=O)OCC(=O)NCCC2=CCCCC2)cc1	none
COC(=O)c1ccc(OCC(=O)N2CCCc3ccccc32)cc1	Efflux pump inh 2.8 | Yeast cmpd fluor inactive | Mdr1 pump inh inactive | Cdr2 pump inh inactive | CaCdr1 efflux inh inactive
COc1cccc(-c2ncc3ccccc3c2COC(=O)N(C)C)c1	none
COc1ccccc1-c1sc2ccccc2c1-c1ccc(OCCN2CCCCC2)cc1	Efflux pump inh 40 (no result: RPL19A TOR yeast, AGP1 TOR yeast, MEP2-GFP yeast, LAP4-GFP MLPCN, CIT2 TOR yeast) | Yeast cmpd fluor inactive | Mdr1 pump inh inactive | Cdr2 pump inh inactive | CaCdr1 efflux inh inactive
CNC(=O)c1cccc(NC(=O)c2cc(-c3ccccc3)nc3c2cnn3C(C)C)c1	none
c1ccc(CN2CCOCC2)cc1	none
O=c1c(Cl)c(Nc2cccc(Cl)c2)cnn1-c1nc2ccccc2s1	none
COc1ccc(-c2cn(CCN)c(-c3ccncc3)n2)cc1	none
Cc1c(C)c2cc(Cl)c(O)c(CN(C)C)c2oc1=O	CIT2 TOR yeast inconclusive
